Rows were chosen to be rich in hits. Some 2.8% of all compounds tested hit in one or more screens of this group.
CDK5 inh – inhibitors of human CDK5/p35 kinase | 0.01% of 330,000 active | Q00535+Q15078 | Recombinant CDK5/p35, ADP-Glo luminescence, 60 min | inhibition, % at 10 µM;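 active = highest replicate inhibition of at least 50% and at least 75% of replicates reaching 50%; inconclusive = only one of the two criteria met; inactive = both criteria failed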;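 also: plate controls were DMSO neutral control for no effect and GW8510 at 10 µM for full effect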
PvdQ inh – blocks Pseudomonas aeruginosa PvdQ acylase activity. purified PvdQ acylase, fluorescence plate reader. inhibition, % at 10 µM. 0.063% of 340,000 active; in the data active = inhibition above about 30%, passing the limit was not always enough; inconclusive = no clear call, values can overlap the other calls;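 also: 0% = vehicle neutral wells and 100% = reference inhibitor wells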
PglD inh – PglD (C. jejuni) enzyme inhibition; purified PglD enzyme, DTNB colorimetric CoA detection; 0.098% of 360,000 active; inhibition, % at 12.5 µM; in the data active = inhibition above about 16%, passing the limit was not always enough; inconclusive = no clear call, values can overlap the other calls
dFosB activator – enhances mouse delta FosB homodimer DNA binding. P13346. activation, % at 25 µM. AID 493131. purified delta FosB, TAMRA-CDK5 oligo fluorescence polarization; percent of positive-control signal above neutral wells. 0.99% of 340,000 active;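 active = mean activation above about 17%, with every replicate also reaching it, limit read from the data, passing the limit was not always enough; inconclusive = only one of the two conditions met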
FGF22 binding – FGF22 (human) thermal shift binding | recombinant FGF22 thermal shift, SYPRO orange fluorescence; percent of sucrose octasulfate shift, DMSO zero | 1.5% of 340,000 active | Q9HCT0 | activity (Tm shift, normalised), % at 9.99 µM;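 active = mean Tm shift, scaled 0 neutral to 100 positive control, at about 1.3% or above, every replicate too, limit read from the data; inconclusive = no clear call, values can overlap the other calls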
Target sequence (Q9HCT0 whole entry, looked up): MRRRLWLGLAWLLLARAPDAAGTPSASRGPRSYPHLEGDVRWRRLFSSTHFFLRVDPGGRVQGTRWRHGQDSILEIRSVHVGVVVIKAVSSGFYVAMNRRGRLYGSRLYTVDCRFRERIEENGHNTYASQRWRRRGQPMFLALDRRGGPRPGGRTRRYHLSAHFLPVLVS
SIRT5 inh – inhibitors of human sirtuin-5 desuccinylase; inhibition, % at 15 µM; AID 652115; Q9NXA8; 1.1% of 330,000 active; Purified SirT5, succinyl-peptide AMC, trypsin-coupled fluorescence; in the data active = inhibition above about 15%; inconclusive = no clear call, values can overlap the other calls
Target sequence (Q9NXA8 whole entry, looked up): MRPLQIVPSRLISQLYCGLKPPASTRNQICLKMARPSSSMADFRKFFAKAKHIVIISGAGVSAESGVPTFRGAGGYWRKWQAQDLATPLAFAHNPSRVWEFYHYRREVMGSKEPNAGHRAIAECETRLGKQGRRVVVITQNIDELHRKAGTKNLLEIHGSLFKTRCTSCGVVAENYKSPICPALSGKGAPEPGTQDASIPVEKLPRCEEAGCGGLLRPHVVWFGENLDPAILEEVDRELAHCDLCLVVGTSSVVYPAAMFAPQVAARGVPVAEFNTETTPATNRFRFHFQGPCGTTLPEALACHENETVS
* = called active by the depositor; ? = inconclusive; nt = no result shown.

SMILES	CDK5 inh	PvdQ inh	PglD inh	dFosB activator	FGF22 binding	SIRT5 inh
CCOC(=O)c1ccc(N2Cc3ccccc3C2=NC(=O)c2cccc([N+](=O)[O-])c2)cc1	0	45*	nt	-11	0	-3
C[C@@H]1CN([C@H](C)CO)C(=O)c2c(c3ccccc3n2C)-c2ccccc2CO[C@@H]1CN(C)Cc1ccc(Cl)c(Cl)c1	nt	nt	nt	nt	0	4
O=[N+]([O-])c1ccc2[nH]c(O)c(N=NC3CCS(=O)(=O)C3)c2c1 (stereo not drawn)	-4	-13	3	-3	0	25*
C[C@H](C(=O)N(C)C[C@@H]1OCc2ccccc2-c2c(n(C)c3ccccc23)C(=O)N([C@H](C)CO)C[C@H]1C)c1ccccc1	nt	nt	nt	nt	0	3
COc1ccc2c3c(n(C)c2c1)[C@H](CO)N(C(=O)CN(C)C)CC31CCN(Cc2nccs2)CC1	nt	nt	nt	nt	0	-2
COCCOC(=O)N1C(=O)[C@@]2(c3ccccc31)[C@H](c1ccccc1OCCO)N1[C@H](c3ccccc3)[C@H](c3ccccc3)OC(=O)[C@H]1[C@@H]2C(=O)NC[C@H](O)c1ccccc1	nt	nt	-5	nt	-1	-1
Cc1c(NS(=O)(=O)c2ccc(N=NN(C)C)cc2)c(=O)n(-c2ccccc2)n1C	2	-8	1	-9	0	18*
CCn1c(CNc2cccc(C(F)(F)F)c2)n[nH]c1=S	1	-8	nt	-3	43*	-1
C[C@H]1CN([C@@H](C)CO)S(=O)(=O)c2ccc(/C=C/c3ccccc3)cc2O[C@@H]1CN(C)Cc1ccccc1	nt	nt	10	nt	0	22*
COc1ccc(/C=N\NC(=O)c2ccc(Cn3cc(Br)c([N+](=O)[O-])n3)o2)c(OC)c1C	1	4	nt	?	44*	-3
C[C@@H]1CCCCO[C@@H](CN(C)S(=O)(=O)c2cn(C)cn2)[C@H](C)CN([C@@H](C)CO)C(=O)c2cc(NC(=O)C3CCCCC3)ccc2O1	nt	nt	2	nt	-1	5
CC1C(=O)C(C)C(c2cc(Cl)ccc2O)NC1c1cc(Cl)ccc1O (stereo not drawn)	1	-9	8	20*	0	1
CC(=O)N1CCC2(CC1)C/C(=N\NC(=S)Nc1ccccc1F)c1cc(O)ccc1O2	0	13	nt	-7	-1	-4
Cc1ccc(S(=O)(=O)N(C)C[C@H]2Oc3ccc(NC(=O)Nc4cccc5ccccc45)cc3CC(=O)N([C@@H](C)CO)C[C@H]2C)cc1	nt	nt	3	nt	0	19*
C[C@H]1CCCCO[C@H](CN(C)C(=O)c2ccccc2)[C@@H](C)CN([C@@H](C)CO)C(=O)c2cc(NS(=O)(=O)c3ccc(F)cc3)ccc2O1	nt	nt	-2	nt	0	4
COCC(=O)N(C)C[C@@H]1Oc2cc(C#C[C@@H](C)O)ccc2S(=O)(=O)N([C@@H](C)CO)C[C@H]1C	nt	nt	-1	nt	0	9
CNCc1cc(Br)c(OCC(=O)Nc2ccccc2OC)c(OC)c1	-2	-10	nt	-11	0	24*
Cc1cnc2ncc3sccc3c2c1	1	-8	nt	-17	0	1
COCC(=O)Oc1c(S(=O)(=O)c2ccc(C)cc2)c(C)nn1C(C)(C)C	-1	-26	0	3	0	-2
CO[C@H](CN(C)Cc1nccs1)[C@H](C)CN([C@H](C)CO)S(=O)(=O)c1ccc(C)cc1	nt	nt	-2	nt	0	-6
Cc1ccc2nc(SCc3nc4cc(Cl)ccc4c(=O)[nH]3)[nH]c2c1	-1	3	nt	-6	43*	0
Cc1ccc(CNC(=O)C(=O)NCC2OCCN2C(=O)c2ccc3c(c2)OCO3)cc1 (stereo not drawn)	0	-2	1	17*	0	0
CCN(CC)C(=O)COc1ccc2oc(-c3ccco3)cc(=O)c2c1	1	-7	nt	-25	44*	-26
Cc1nc(N)nc(N)c1CCCc1ccc(Cl)c(Cl)c1	-4	3	0	27*	0	15*
C[C@@H]1CN([C@@H](C)CO)C(=O)c2cccc(NC(=O)C3CC3)c2O[C@@H]1CN(C)Cc1ccc(C(=O)Nc2ccccc2N)cc1	nt	nt	-9	nt	0	17*
SMILES	CDK5 inh	PvdQ inh	PglD inh	dFosB activator	FGF22 binding	SIRT5 inh
COc1ccc(Cc2noc(CN3CCN(Cc4cccc(Cl)c4)CC3)n2)cc1OC	1	-12	nt	-6	44*	1
CCCC#Cc1ccc([C@H]2[C@@H](CO)N(C(=O)NC(C)C)[C@H]2CNC(C)=O)cc1	nt	nt	nt	nt	nt	4
O=C(NNc1nc(N2CCOCC2)nc(N2CCOCC2)n1)Nc1ccc(Cl)cc1	nt	nt	nt	nt	43	15*
COc1ccc2c3c([nH]c2c1)[C@@H](CO)N(C(=O)C1CCCC1)CC31CCN(C(=O)NC(C)C)CC1	nt	nt	nt	nt	0	0
Nc1n[nH]c(C(F)(F)F)c1-c1ccccc1	-1	-16	-7	-1	0	-5
CC(=O)O[C@H]1CC[C@@]2(C)[C@@H](CC[C@H]3[C@@H]4CC[C@H](C(C)O)[C@@]4(C)CC(=O)[C@@H]32)C1 (stereo partly drawn)	0	-9	9	-3	0	23*
Cc1cccnc1CN1CCN(C(=O)c2cc(COc3ccc4ncccc4c3)on2)CC1	1	-14	nt	-14	0	-8
CN(C)S(=O)(=O)c1ccc(Cl)c(NC(=O)COC(=O)CN2C(=O)C3CCCCC3C2=O)c1 (stereo not drawn)	1	5	nt	-8	43*	3
Cn1c(NCCCO)nc2c1c(=O)n(Cc1ccccc1F)c(=O)n2C	1	-4	-4	0	nt	39*
O=C(COC(=O)/C=C/c1ccc([N+](=O)[O-])cc1)Nc1ccc2[nH]c(=O)[nH]c2c1	1	18	2	31*	nt	0
CO[C@H]1CN(C)C(=O)c2ccc(NC(=O)C3CC3)cc2OC[C@@H](C)N(C(=O)NC(C)C)C[C@H]1C	nt	nt	2	nt	0	3
Cc1cccc(OCc2nnc(SCC(=O)N3CCCC3)o2)c1	7	9	1	0	0	-1
COc1ccc2c3c(n(C)c2c1)[C@H](CO)N(C(=O)C1CC1)CC31CN(C(=O)C2CCOCC2)C1	nt	nt	nt	nt	0	4
CC(=O)Nc1ccccc1OCC(=O)NC(C)c1ccccc1 (stereo not drawn)	-1	-8	nt	3	1	1
Cc1noc(C)c1S(=O)(=O)Nc1ccc2c(c1)CC(=O)N([C@@H](C)CO)C[C@H](C)[C@H](CN(C)Cc1ccccc1)O2	nt	nt	0	nt	0	-4
COc1ccc(-c2ccc(SCC(=O)Nc3cccc(C(C)=O)c3)nn2)cc1OC	-1	6	3	-14	43*	-2
C[C@H]1CCCCO[C@H](CN(C)C(=O)c2ccccc2)[C@@H](C)CN([C@@H](C)CO)C(=O)c2cc(NC(=O)CCC(F)(F)F)ccc2O1	nt	nt	2	nt	0	-2
Cc1cc(C)c2oc(C(=O)Nc3ccc(S(=O)(=O)Nc4nccs4)cc3)cc(=O)c2c1	-2	11	nt	2	43*	-1
CCCc1c(C)nc(N2CCN(c3ccc(F)cc3)CC2)[nH]c1=O	1	-3	0	5	0	21*

Compound activity from PubChem.
